TEAD-YAP inh: TEAD-YAP interaction inhibition; HEK-TIYL cells, TEAD-Gal4/YAP UAS-luciferase luminescence; inhibition, % at 9.12 µM; actives 1.4% (n = 640,000); AID 1259422; in the data active means inhibition above about 32%
FBW7 act: activators of human E3 ligase FBW7 | AlphaScreen FBW7–phospho-cyclin E peptide binding, activator screen | AID 1259310 | normalized activity (activation), % at 26.1 µM | actives 0.13% (n = 650,000); in the data active means normalized activity above about 1.9%;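 further: purified mutant Fbw7 with reduced substrate affinity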
GPR151 ag: human GPR151 activation; Q8TDV0; PathHunter beta-arrestin GPR151 cells, luminescence; activation, % at 11.2 µM; actives 1% (n = 650,000); AID 1508602; in the data active means activation above about 4.9%
MITF primary: human MITF inhibition, primary screen | O75030 | AlphaScreen MITF homodimerization, bead proximity signal | inhibition, % at 2.6 µM | actives 0.91% (n = 650,000); in the data active means inhibition above about 50%
Target sequence (O75030 whole entry, looked up): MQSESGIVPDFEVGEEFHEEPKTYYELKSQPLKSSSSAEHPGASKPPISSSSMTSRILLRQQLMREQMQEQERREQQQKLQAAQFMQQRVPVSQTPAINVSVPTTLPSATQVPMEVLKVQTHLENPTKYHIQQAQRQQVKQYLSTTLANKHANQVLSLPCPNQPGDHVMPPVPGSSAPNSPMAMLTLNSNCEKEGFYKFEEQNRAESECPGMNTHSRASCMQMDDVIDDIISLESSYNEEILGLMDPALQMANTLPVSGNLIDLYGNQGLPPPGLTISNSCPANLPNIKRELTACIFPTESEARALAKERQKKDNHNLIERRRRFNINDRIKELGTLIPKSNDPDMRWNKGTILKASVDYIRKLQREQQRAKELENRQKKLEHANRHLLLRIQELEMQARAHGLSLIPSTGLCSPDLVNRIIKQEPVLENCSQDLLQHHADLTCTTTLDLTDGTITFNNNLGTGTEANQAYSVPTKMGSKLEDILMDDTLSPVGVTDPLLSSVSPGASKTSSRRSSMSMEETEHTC
Each line names hits and unclear results; the compound was inactive in the other large screens; ! = repeats disagree. The list is not random: actives were taken first. Their share in the collection is about 3.5%.

Cc1ccc(C)c(S(=O)(=O)Nc2ccc3scnc3c2)c1	TEAD-YAP inh 39
Cc1ccnc(NC(c2ccc3cccnc3c2O)c2sccc2C)c1 (stereo not drawn)	none
COC(=O)c1c(NC(=O)c2ccco2)sc(C(=O)Nc2ccc(C)cc2)c1C	TEAD-YAP inh 34
Cc1ccc(NS(=O)(=O)c2ccc(NC(=O)c3ccccc3[N+](=O)[O-])cc2)cc1C	none
O=C(NCC1CCCO1)C1CCC(Cn2c(SCc3ccccc3F)nc3ccccc3c2=O)CC1 (stereo not drawn)	none
COc1cc(Nc2cc(N3CCCC3)c3noc4c3c2C(=O)c2ccccc2-4)cc(OC)c1OC	none
O=C(CCN1C(=O)/C(=C/C=C/c2ccccc2)SC1=S)Nc1ccccn1	none
Oc1c(C(c2cccnc2)N2CCCCC2)ccc2cccnc12 (stereo not drawn)	MITF primary 92
CCN(CC)CC#CC(C)(OC(C)=O)C(C)C (stereo not drawn)	none
CCN(CC)C(=O)C1CCCN(c2nc(NCCOc3ccccc3)c3ncn(-c4ccsc4)c3n2)C1 (stereo not drawn)	none
O=C(/C=C/c1cccs1)c1ccc(N2CCOCC2)cc1	TEAD-YAP inh 58
COc1cccc(NC(=O)CCN2C(=O)c3ccccc3C2=O)c1	none
CCC1(CCC(=O)N2CCN(C(=O)c3ccccc3OC)CC2)CCC(=O)N1 (stereo not drawn)	none
O=C(O)c1ccc2c(c1)C(=O)N(Nc1ccccc1[N+](=O)[O-])C2=O	TEAD-YAP inh 48
c1ccc(-n2cnc3c(NC4CC4)nc(Nc4ccccn4)nc32)cc1	TEAD-YAP inh 47
CCn1nc(C(=O)NNC2CC(=O)N(c3cccc(OC)c3)C2=O)c2ccccc2c1=O (stereo not drawn)	none
COc1cccc(Nc2nc(N3CCN(CCO)CC3)nc3c2cnn3C)c1	TEAD-YAP inh 41
CC(C)Oc1ccc(/C=C/c2ccc3cccc(O)c3n2)cc1	TEAD-YAP inh 79.7
CC1CC(C)(C)Nc2ccc(OC(=O)c3ccccc3)cc21 (stereo not drawn)	TEAD-YAP inh 44
COc1cc(Nc2nc(N3CCC(N4CCOCC4)CC3)nc3c2ncn3Cc2ccc(C(F)(F)F)cc2)cc(OC)c1OC	none
Cc1cccc(Nc2nc(-c3ccc(O)c(O)c3)cs2)c1	none
CC1CCN(c2nc3ncccc3nc2-c2ccccc2)CC1	FBW7 act 2.1
COc1ccc(OC)c(/C=C2/SC(=Nc3ccc(C)cc3)NC2=O)c1	TEAD-YAP inh 51
COc1ccccc1-c1cnc2c(NC3CCC(O)CC3)nccn12 (stereo not drawn)	TEAD-YAP inh 50
O=C(CSc1nc(-c2ccccc2)cc(C(F)(F)F)n1)N1CCOCC1	none
NS(=O)(=O)c1ccc(CCNC(=O)CSc2nc3ccccc3c(=O)n2CC2CCC(C(=O)NCc3ccco3)CC2)cc1 (stereo not drawn)	none
CCN(CC)S(=O)(=O)c1ccc(N=Cc2c(O)[nH]c(=S)[nH]c2=O)cc1	none
NS(=O)(=O)c1ccc(NC(=S)Nc2ccc(F)cc2)cc1	none
Cn1cc(-c2ccc(-c3ccnc(Nc4ccc(-n5cnc(N6CCOCC6)n5)cc4)n3)cc2)cn1	none
CCC(C)Nc1nc(C)nc2sc(C)cc12 (stereo not drawn)	none
CCc1ccc(-c2cn3cc(C)ccc3n2)cc1	none
Cc1ccc(Cn2cnc3ccccc32)cc1	none
CC(C)(C)NC(=O)c1cccc(NC(=O)c2cccc(O)c2)c1	TEAD-YAP inh 34
CC(C)(C)NS(=O)(=O)c1ccc(NC(=O)/C=C/c2ccccc2)cc1	none
COc1ccc(Nc2nc(N3CCCCC3)nc3[nH]ncc23)cc1	TEAD-YAP inh 40.4
COC(=O)C1=C(C)N(c2ccc(Cl)cc2)C(=O)/C1=C\c1ccco1	none
Cc1cccc(C)c1OCC(=O)N/N=C/c1cccc(O)c1	none
COc1ccc(C(C)C)cc1-c1cnc2ccc(NCc3ccco3)nn12	TEAD-YAP inh 59
CCOc1ccccc1NC(=O)c1c(NC(=O)c2cccc(F)c2)sc2c1CCC(C)C2 (stereo not drawn)	none
CCC(C)(C)c1ccc(OCC(O)CN2CCOCC2)c(C(C)(C)CC)c1 (stereo not drawn)	none
Nc1nc(Nc2ccc3ncccc3c2)nc2c1ncn2-c1ccccc1	TEAD-YAP inh 33, FBW7 act 52
Cn1c(=O)c2c(nc(Cl)n2Cc2cccc(C(F)(F)F)c2)n(C)c1=O	TEAD-YAP inh 37
CCC(C)NCc1c(C(=O)O)n(Cc2ccc(C)cc2)c2cc(OC)ccc12 (stereo not drawn)	none
Cc1cc(C(=O)Nc2c(C)nn(Cc3c(Cl)cccc3Cl)c2C)no1	TEAD-YAP inh 32.5
O=C(CCc1ccccc1)Nc1ccnn1C1CCN(C(=O)C2CC23CCC3)CC1 (stereo not drawn)	none
O=C(O)CCn1c(SCc2cc(=O)n3cc(Br)ccc3n2)nc2ccsc2c1=O	none
Cc1ccc(C)c(S(=O)(=O)Oc2ccccc2C(=O)OCC(=O)Nc2cc(C)on2)c1	TEAD-YAP inh 38.7
c1cncc(CNc2nc(NC3CC3)c3ncn(-c4ccsc4)c3n2)c1	TEAD-YAP inh 40
Nc1cccc(-c2nc(NCCCN3CCCC3=O)c3ncn(-c4ccccc4)c3n2)c1	TEAD-YAP inh 59
COc1cc(C2C3=C(Nc4ncnn42)c2ccccc2CC3)cc(OC)c1OC (stereo not drawn)	TEAD-YAP inh 68
C[C@]12C=CC(=O)C=C1CCC1C2[C@@H](O)C[C@@]2(C)C1CC[C@]2(O)C(=O)COC(=O)CCC(=O)O (stereo partly drawn)	FBW7 act 8.0
COc1cc(OC)cc(C(=O)Nc2ccc3c(c2)CCCN3S(=O)(=O)c2ccc(F)cc2)c1	none
COc1ccccc1-c1cnn2c(N3CCC[C@H]3CO)ccnc12	none
Nc1cc(N=Cc2c(O)[nH]c(=S)[nH]c2=O)ccc1O	MITF primary 92
O=C(CNCCCN1CCOCC1)Nc1ccc(N2CCCCC2)cc1	none
Cc1cc(N2CCN(c3nc4ccccc4s3)CC2)n2ncnc2n1	TEAD-YAP inh 51
Cc1ccc(N2C(=O)N(CC(=O)Nc3ccccc3C(F)(F)F)C(=O)C2C)cc1 (stereo not drawn)	none
O=C(CC(C(=O)O)N1CCCCC1)Nc1ccc(Cl)cc1 (stereo not drawn)	none
Fc1ccccc1CN1CCN(C2CCCC2)CC1	none
CC(C)n1cnc2c(Nc3ccc(N4CCOCC4)cc3)nc(Nc3ccccn3)nc21	TEAD-YAP inh 33
COc1ccc(-c2nc(NC3CC3)c3ncn(-c4ccccc4)c3n2)cn1	TEAD-YAP inh 48
CCOc1ccccc1NC(=O)COc1ccc(F)cc1	none
O=C(Nc1cc(C(F)(F)F)cc(C(F)(F)F)c1)c1ccc([N+](=O)[O-])o1	TEAD-YAP inh 59
COc1cccc(/C=N/NC(=O)c2cccnc2)c1O	MITF primary 71
COc1ccccc1C(=O)NCc1nc(-c2cccc(C)c2)no1	none
O=C(NCCCN1CCCC1=O)c1csc(N2CCc3ccccc3C2)n1	none
CC(C)Nc1cc(NCCO)c2noc3c2c1C(=O)c1ccccc1-3	TEAD-YAP inh 37
COc1ccc(C(=O)N/N=C(\C)CC(=O)Nc2cccc3c2CCCC3)cc1OC	TEAD-YAP inh 32
N=C1C(c2nc3ccccc3[nH]2)=C(O)CN1NC(=O)C(N)=O	none
